PubChem BioAssay (NCI)
Values joined by “and” are separate entries in the source; they are usually repeats but may differ in a detail not shown here. Equal entries are not always repeated. The panel holds about 83,000 compounds, 20% with a hit somewhere; the sample as a whole holds those more often.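 48-hour exposure, single concentration, 96-well plates; percent growth endpoint where 0 means no net growth. Active: below 10.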 Unmarked numbers belong to inactive results. Active and inactive are the calls of the source.

system: MDA-MB-468 breast; assay: NCI-60 one-dose screen, 48 h (100 = growth as untreated, 0 = no growth, -100 = all killed); conditions: 10 µM unless noted

SMILES | growth
COc1ccc(-c2cc(-c3cccc(NS(C)(=O)=O)c3)nc(N)c2C#N)cc1 | 0.11% (active)
CN1CCN(Cc2ccc(NC(=O)c3cncc(C#Cc4cnc(N)c5cccnc45)c3)cc2C(F)(F)F)CC1 | 15.8%
CC(C)(C)c1cc(-c2nc3ccc(N4CCN(CCO)CC4)cc3[nH]2)cc(C(C)(C)C)c1O | 52.7%
S=C=Nc1ccc(N2CCOCC2)cc1 | 87%
C[C@H](CCCC(=O)NCC#CCN1CCN(C)CC1)[C@H]1CC[C@H]2[C@@H]3CC[C@@H]4CC(=O)CC[C@]4(C)[C@H]3CC[C@]12C | 91%
CO[C@H]1/C=C/C=C/C=C/C[C@H](OC(=O)[C@@H](C)NC(=O)C2CCCCC2)[C@H](C)[C@@H](O)/C(C)=C\CCC2=CC(=O)C=C(NC(=O)C1)C2=O | -40.9% (active)
N#Cc1nc(-c2ccccc2)oc1S(=O)(=O)N1CCN(c2ccc(F)cc2)CC1 | 44.8%
O=[N+]([O-])c1ccc(Oc2ccc(-c3ccccc3)cc2)cc1 | 71.4%
CCOC(=O)C(=Cc1cccc(Br)c1)C(=O)OCC | 31%
Cc1cc(C(=O)c2ccccc2)c(C)c2c1[nH]c1ccc(Cl)cc12 | -7.26% (active)
C(=C\c1nc2ccccc2[nH]1)/c1nc2ccccc2[nH]1 | 106%
CN1CC[C@H](c2c(O)cc(O)c3c(=O)cc(-c4ccccc4Cl)oc23)[C@H](O)C1 | -42.7% (active)
Nc1c(C(=O)Nc2cccc(Cl)c2)sc2nc3c(cc12)CCCC3 | 74.2%
O=c1[nH]cc(Cl)cc1O | 108%
COc1ccc2c(c1)O/C(=C\c1ccc([N+](=O)[O-])s1)C2=O | -1.9% (active)
CC1=C[C@H]2c3c(c(O)c(O)c4oc5c(C)cccc5c(=O)c34)[C@H](c3cc(O)c(O)c4oc5c(C)cccc5c(=O)c34)[C@H]2C(C)(C)C1 | 21.6%
CCN(CC)CCCNc1cc(OC)c(OC)c2cccnc12 | 90.5%
Nc1nc2c(c3ncccc13)C(c1cccc(Br)c1)Cc1ncccc1-2 (stereo not given) | 13.7%
COc1ccc2nc3cc(Cl)ccc3c(Nc3ccc(O)c(CN4CCCC4)c3)c2c1 | -35.9% (active)
Cc1ccc(C2CC(c3cccc(Nc4ccncc4)c3)=NN2c2ccc(Cl)cc2)cc1 (stereo not given) | -71% (active)

SMILES | growth
Cc1ccc(Nc2ncnc3c2sc2ncccc23)cc1 | 93%
Cc1nc2ccc(Nc3nc(NCCN4CCOCC4)nc(Nc4ccc(F)cc4)n3)cc2n1Cc1ccccc1 | 14%
C=C(C)C(=O)Nc1ccc(NC(C)C)cc1 | 111%
CN(CCc1ccccn1)c1ccccc1 | 113%
COc1cc(/C=C/C(=O)c2ccc(NC(=O)COc3cccc4cccnc34)cc2)cc(OC)c1OC | 75.6%
Nc1ccc2c(c1)C(=O)C(=O)c1c-2nc2ccccn12 | -38.2% (active)
CCOC(=O)c1c(C)nc2c(c1N)/C(=C/c1cccs1)C(=O)N2c1ccc(OC)cc1 | 28.2%
O=C(Nc1ccccc1)OCC(CN1CCCCC1)OC(=O)Nc1ccccc1 (stereo not given) | 59% and 94.1%
CCOC(=O)c1ccccc1NC(c1ccccc1)c1ccc2cccnc2c1O (stereo not given) | 8.19% (active)
CCCC(=O)Oc1ccc(/C(=C(\C)c2ccc(OC)cc2)c2ccc(OCCN3CCCCC3)cc2)cc1 | 68.6%
CN1CCN(c2ccc3nc(-c4ccc5nc(-c6ccc(C(F)(F)F)cc6)[nH]c5c4)[nH]c3c2)CC1 | 50.6%
O=C(Oc1ccccc1[N+](=O)[O-])C1CCCN1C(=O)OCc1ccccc1 (stereo not given) | 97.3%
Cn1cc(Nc2nccc(-c3ccc(N4CCCC4)c(C#N)c3)n2)cn1 | 61.8%
O=C1C2C(C(=O)N1CC[Se][Se]CCN1C(=O)C3C(C1=O)[C@H]1C=C[C@@H]3C1)[C@H]1C=C[C@@H]2C1 (stereo not given in full) | -12.6% (active)
Nc1nc(-c2cccc([N+](=O)[O-])c2)c(N=Nc2cccc([N+](=O)[O-])c2)s1 | 62%
CC(C)(C)CC(C)(C)n1nnnc1C(NC12CC3CC(CC(C3)C1)C2)c1ccccc1 (stereo not given) | 65.7%
CN(C)c1ccc(C2Nc3ccccc3-n3cccc32)cc1 (stereo not given) | -50.4% (active)
O=C(CSc1ccc(Cl)cc1)Nc1ccc(-c2nc3ccccc3s2)c(Cl)c1 | 52.1%
N/C(=N\c1nc2ccc([N+](=O)[O-])cc2s1)C(Cl)(Cl)Cl | 3.78% (active)
CCCCCCCCCCCCCCCCCCOc1ccccc1CC(=O)NCC[N+]1(C)CCCCC1 | 7.37% (active)
